Bioassay records as filed in PubChem.
DT40 TDP1 CPT = growth inhibition of DT40 Tdp1-/-;hTDP1 cells with camptothecin (screen for TDP1 inhibitors); 12% of 420,000 active; AID 686979; chicken DT40 Tdp1-/-;hTDP1 cells + 20 nM CPT, ATP luminescence, 48 h; Potency, µM (highest dose often 46.2 µM), for inactives: at the top dose activity change, negative = growth inhibition, usual class: inhibitors; also: potency is read from the fitted curve at half-maximal effect; % is scaled to controls: 0 for no effect and ±100 for the full control effect; nearly all actives have a fitted effect of over 55% in size
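Chicken DT40 Tdp1-/- cells stably complemented with human TDP1 were seeded at 400 cells/well in medium containing 20 nM camptothecin, exposed to pin-transferred compounds, and grown at 37 °C for at least 48 hr. Viability was read as ATP luminescence.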
SW480 rereplic = induces DNA re-replication in SW480 colon adenocarcinoma cells. SW480 DNA re-replication, Hoechst DNA content imaging, 48 h. Potency, µM (top dose mostly 46.1 µM), inactives show top-dose re-replication activation, usual class: activators. 1.8% of 340,000 active. AID 624297; also: potency is read from the fitted curve at half-maximal effect; % of control where 0% means no effect; nearly all actives have a fitted effect of over 55% in size
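Quantitative HTS format with DMSO vehicle controls; 48 hr drug incubation at 37 C, then 40 min Hoechst staining and scanning imager measurement at 405 nm excitation.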
DT40 TDP1 no CPT = qHTS for Inhibitors of human tyrosyl-DNA phosphodiesterase 1 (TDP1): qHTS in cells in absence of CPT; Potency, µM (series often up to 46.2 µM), for inactives: at the highest dose activity change, negative = growth inhibition, most hits filed as inhibitors; DT40 Tdp1-/- hTDP1 cells, no CPT, ATP luminescence, 48 h; AID 686978, 2013; 15% of 420,000 active; also: potency is read from the fitted curve at half-maximal effect; % is scaled to controls: 0 for no effect and ±100 for the full control effect; nearly all actives have a fitted effect of over 55% in size
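Camptothecin absent (DMSO only). Human TDP1-complemented DT40 knockout cells, 400 cells/well, 37 °C for minimum 48 hr; ATP measured via CellTiter-Glo, 30 min dark incubation, luminescence.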
Chronic BCR inh = chronic active BCR signaling inhibition. ABC-DLBCL IkBa-CBG/CBR reporter, luminescence ratio, 4 h. Potency, µM (doses to about 46.1 µM), for inactives: at the top dose activity change, negative = inhibition, most hits filed as inhibitors. 0.05% of 340,000 active. AID 493014; active = well fitted inhibition curve with a large enough effect in the signal ratio, with a control signal flat, not every such curve was filed as active; inconclusive = small, poorly fitted or top-dose-only effect, or effect the other way, or a change in a side signal; the % refers to the signal ratio;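 also: potency is read from the fitted curve at half-maximal effect; plate controls were basal doxycycline-induced cells for no effect and cells given 10 µM MG132 for full effect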
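Compounds up to 46 uM were incubated four hours with TMD8 cells whose green CBG68 luciferase is fused to IkappaBalpha; red CBR luminescence normalised the signal, and concentration-effect curves were fitted to fusion, red and ratio data.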
IL-1B inflam inh = blocks inflammasome-driven IL-1 beta release; THP-1 LPS/ATP IL-1B secretion, AlphaLISA, 16 h; stronger effect = lower value; activity change, % at 57.5 µM; 4.7% of 360,000 active; AID 743279; in the data active = activity change below about -50%; inconclusive = mostly about -30% to -49%; also: % is scaled to controls: 0 for no effect and ±100 for the full control effect
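Secreted IL-1B measured by AlphaLISA bead assay after 16 h compound exposure of THP-1 cells; compounds (final up to 57.5 uM) added 1 h before LPS (250 ng/mL) and ATP (1.25 mM) stimulation; lower signal means less secretion.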
MCF10A rerep = inducers of DNA re-replication in MCF 10A breast cells | MCF 10A DNA re-replication, Hoechst nuclear intensity, 48 h | Potency, µM (titrated, usually from 46.1 µM), without a hit: top-dose activity, positive = re-replication, usual class: activators | 2.9% of 350,000 active; also: potency is read from the fitted curve at half-maximal effect; % of control where 0% means no effect; nearly all actives have a fitted effect of over 50% in size
* hit, by the source's call; ? = inconclusive; / = not tested or not shown; [ ] = dose if it differs, or a comment. This is a sample that favours compounds with a hit; in the whole collection about 19% have one here. Unless noted, calls follow the shape of the dose curve; as a rule, active = well fitted curve in the direction sought with a large enough effect; inconclusive = small, poorly fitted or top-dose-only effect, or another doubt; inactive = no such curve, though single readings can be large; an effect the other way counts as inactive or inconclusive.

SMILES | DT40 TDP1 CPT | SW480 rereplic | DT40 TDP1 no CPT | Chronic BCR inh | IL-1B inflam inh | MCF10A rerep
CC1CN(CC(=O)N2CCN(Cc3nccn3C)CC2)Cc2cc(Cl)ccc2O1 (centres undefined) | 5.1%[9.04 µM] | / | -2.7% | / | / | /
COc1ccc(-c2nc(/C=C3\C(C)=Nc4ccccc43)c(O)o2)cc1 | 6.51µM* | 10.8% | 11.6µM* | 10.3% | 36.0 | 11.6%
CCCn1nc(C(=O)Nc2ccc(N3CCOCC3)cc2)c2ccccc2c1=O | -17.5% | 4.8% | -12.8% | 4.4% | -9.2 | 1.4%
COc1cccc(/C=C2/SC(=S)N(CC(=O)Nc3nccs3)C2=O)c1 | 11.0% | / | -3.2% | / | / | /
CCCCCCCCCCOC(=O)Cn1c(COc2ccccc2OC)[n+](C)c2ccccc21 | 1.03µM* | ? | 1.3µM* | ? | -91.2* | 5.8µM*
O=C(N/N=C/c1ccccc1F)c1csc2c1CCCC2 | ? | -0.9% | ? | 1.4% | -11.1 | ?
CC(C)NC(=O)N(C)C[C@H]1Oc2c(cccc2N(C)C)C(=O)N([C@H](C)CO)C[C@@H]1C | 15.5% | 4.4% | -0.5% | 2.4% | 11.6 | -4.1%
COC(=O)C1CCN(Cc2ccc3c(c2)CN(C(=O)c2cc4cc(F)ccc4[nH]2)CCO3)CC1 | -10.5%[9.04 µM] | / | 14.6µM* | / | / | /
Cc1ccccc1N(CC(=O)NCc1ccccc1)C(=O)CCC(=O)Nc1nccs1 | -26.8% | ? | ? | ? | -17.3 | -2.9%
COc1ccc(/C=C(\NC(=O)c2cccs2)C(=O)NC(C)(C)C)cc1OC | 2.4% | -20.3% | -5.1% | -2.1% | 19.9 | 0.5%
CC(C)(C)OC(=O)N(CC1CCNCC1)C(=O)c1[nH]c(C(F)(F)F)nc1-c1ccccc1 | -3.3% | / | -8.9% | / | -27.0 | /
COc1ccccc1N1CCN(Cc2cc(COC(C)C)c3cccnc3c2O)CC1 | 4.61µM* | / | 4.61µM* | / | / | /
CC1(C(=O)Nc2ccc(Cl)c(C(F)(F)F)c2)Cc2c(-c3ccc4c(c3)OCO4)ccnc2O1 (centres undefined) | ? | / | ? | / | -7.8 | /
C/C(=N/NC(N)=S)c1cc2ccc(O)cc2oc1=O | 7.1% | ? | 4.4% | ? | 10.0 | 18.4µM*
CCN(CC)C(=O)Oc1ccc2oc(=O)cc(-c3cc4cccc(OC)c4o3)c2c1 | ? | -2.7% | -27.3% | -17.7% | -64.7* | ?
CCOC(=O)[C@]12CCC=C1N(Cc1cccc3ccccc13)C(=O)[C@H](CC(=O)N1CCCC1)C2 | 18.4µM* | / | 23.1µM* | / | 0.0 | /
O=C(CSc1ncc2c(n1)-c1cc(Cl)ccc1N(Cc1ccccc1F)S2(=O)=O)Nc1cccc(C(F)(F)F)c1 | 18.4µM* | / | ? | / | / | /
Cc1ccc(NC(=O)Cn2c(=O)n(CC3CCCO3)c(=O)c3ccccc32)cc1 (centres undefined) | -26.4% | / | -24.2% | / | / | /
CC(C)(C)c1ccc(C(=O)NNc2cc(N3CCCCC3)nc(N3CCCCC3)n2)cc1 | 25.9µM* | 3.9% | ? | 4.9% | -16.7 | 6.8%
O=C(Nc1cccc(-c2cn3ccccc3n2)c1)c1cnccn1 | ? | -6.1% | ? | -4.9% | 142.6 | -2.9%
O=C(NCc1ccccc1)C(c1cc2ccccc2o1)n1c(=O)c(-c2cc3ccccc3[nH]2)nc2ccccc21 (centres undefined) | ? | / | ? | / | 63.6 | /
Cc1cccc(-n2ncc(C(=O)NCc3ccco3)c2C2CCN(C(=O)OC(C)(C)C)CC2)c1 | 16.4µM* | / | ? | / | / | /
O=C1c2cccc3cccc(c23)C(=O)N1c1cccnc1 | 1.7% | 2.6% | -29.6% | ? | 12.6 | 18.4µM*
COc1cccc(/C=N/NC(=O)c2ccncc2)c1OC(=O)c1ccc(Br)cc1 | ? | 26.1% | ? | -18.3% | 82.9 | 14.6µM*
Cc1cc(Br)ccc1NC(=O)CN(C)C(=O)C1CCN(c2ncnc3sc(C)c(C)c23)CC1 | ? | ? | 20.6µM* | / | -56.3* | ?
SMILES | DT40 TDP1 CPT | SW480 rereplic | DT40 TDP1 no CPT | Chronic BCR inh | IL-1B inflam inh | MCF10A rerep
COc1cccc(/C=N/NC(=O)CC2C(=O)NN=C2C)c1O (centres undefined) | ? | -7.8% | -3.1% | -18.9% | -10.6 | 4.2%
COc1ccc(C2/C=C\CN(C(=O)OCc3ccccc3)CC(=O)N2Cc2ccc(F)cc2)cc1 (centres undefined) | ? | -14.9% | ? | -3.2% | 49.7 | 2.2%
CCCc1nc2ccccc2c(C(=O)OC(C)C(=O)NCc2ccc3c(c2)OCO3)c1CC (centres undefined) | 29.1µM* | ? | 18.4µM* | ? | ? | ?
CC(=O)c1ccc(NC(=O)N2CCN(c3cccc(Cl)c3)CC2)cc1 | 11.6µM* | -1.2% | 11.6µM* | ? | -15.1 | ?
Cc1ccc2c(c1)c1c(n2CC(O)Cn2nc(C)c(Br)c2C)C(=O)CCC1 (centres undefined) | 20.6µM* | 4.5% | 20.6µM* | ? | 0.0 | -0.3%
COc1ccc(C2=C(C)C(=O)N(Cc3ccc(C(=O)Nc4ccc(C)c(C)c4)cc3)S2(=O)=O)cc1 | -21.9% | / | ? | / | / | /
CCN(CC)c1ccc(NC(=O)CN2CCN(CC(=O)Nc3ccccc3OC)CC2)cc1 | 23.1µM* | -26.7% | ? | -10.9% | -6.5 | 5.8%
Cc1c(C(C)C)c(=O)n(-c2ccc(S(=O)(=O)NC(C)C)cc2)n1C | ? | -1.0% | 13µM* | 7.3% | 43.5 | 2.0%
Cc1ccc(N(C(=O)C(F)(F)F)C(C(=O)NC2CCCCC2)c2cccs2)cc1C (centres undefined) | -4.0% | -6.7% | -6.9% | -1.1% | -9.8 | -5.1%
NS(=O)(=O)c1ccc(NC(=S)N2CCN(c3cccc(Cl)c3)CC2)cc1 | ? | -0.4% | 7.31µM* | 7.4% | -3.1 | ?
CCN1C(=O)[C@@H]2[C@H](C1=O)[C@@H]1CC(C(=O)OC)=C[C@@H](C(=O)OC)C3C1=C(C(=O)C3(CC)CC)[C@@H]2C (some centres undefined) | -20.0% | -8.5%[9.22 µM] | ? | / | 2.5 | -3.2%
Cc1ccc(C(=O)CC(=O)COc2ccc(Cl)cc2C)cc1 | 4.11µM* | -35.7% | 5.8µM* | -9.9% | 9.0 | 0.0%
O=C(NCc1ccc(F)cc1)C1CCCN(S(=O)(=O)c2ccc(Br)s2)C1 (centres undefined) | ? | 0.5% | ? | ? | -53.1* | ?
O=C(NNC(=O)c1ccccc1Cl)c1ccc2c(c1)OCCO2 | -0.5% | -3.0% | -0.6% | ? | -12.3 | -1.6%
Cc1cccn2c(=O)c3cc(C(=O)NCCCOC(C)C)sc3nc12 | ? | 16.1% | 20.6µM* | -4.3% | -12.7 | 1.0%
